# Reference: PubChem BioAssay (NCATS)
# Results filed as inconclusive are left out. Entries that show only a call come without a potency. The source made the active and inactive calls. The call rests on the fitted dose curve; in most records, active means well fitted curve in the direction sought with a large enough effect; inconclusive means small, poorly fitted or top-dose-only effect, or another doubt; inactive means no such curve, though single readings can be large; an effect the other way counts as inactive or inconclusive.
# Experiments:
# [1] = molecular target: Aldehyde dehydrogenase, mitochondrial (Homo sapiens) (UniProt P05091); test: qHTS for Inhibitors of the Aldehyde Dehydrogenase Family (ALDH2) Primary screen (AID 2061308); settings: ALDH2 enzyme inhibition qHTS, 1536-well; series mostly up to 56 µM; further: nearly all actives have a fitted effect of over 55% in size
# [2] = molecular target: Retinaldehyde dehydrogenase 3 (Homo sapiens) (UniProt P47895); test: qHTS for Inhibitors of the Aldehyde Dehydrogenase Family (ALDH1A3) Primary screen (AID 2061315); settings: ALDH inhibition qHTS; series mostly up to 56 µM
SMILES,Potency [1],Potency [2]
Cc1ccccc1C(=O)N1CCc2cc(-c3nc(NC(=O)Cc4ccc5c(c4)OCCO5)sc3C)ccc21,inactive,inactive
Cc1ccc(OCCn2c(CCNC(=O)C3CCCCC3)nc3ccccc32)cc1,inactive,inactive
Cc1nnc(-c2cnn(C)c2N)n1CCCc1ccccn1,inactive,inactive
COc1cccc(-c2ccc3ncnc(NCc4cccs4)c3c2)c1,inactive,inactive
Cc1cc(-c2nnc3n2CCCCC3)c(C)n1-c1cccc(Cl)c1,inactive,inactive
CCCn1c(C)nc2c(NCCN(CC)CC)nc(C)nc21,inactive,inactive
Cn1nnnc1Sc1ncnc2scc(-c3cccc(S(C)(=O)=O)c3)c12,inactive,inactive
Cc1cc2c(s1)c1cnn(Cc3c(F)ccc(C)c3F)c(=O)c1n2C,inactive,inactive
Cc1ccc(-c2cc(C(=O)NCc3ccc(S(C)(=O)=O)cc3)c3ccccc3n2)cc1C,inactive,inactive
CCOc1ccccc1-c1nnc2n1N=C(c1cc(OC)ccc1OC)CS2,inactive,inactive
Cc1ccc(S(=O)(=O)N(C)c2ccccc2C(=O)Nc2nc(-c3ccccc3)cs2)cc1,inactive,inactive
O=C(O)c1ccc2c(c1)C(=O)N([C@H](Cc1ccccc1)C(=O)O)C2=O,inactive,inactive
Cc1sc(NC(=O)Cc2ccc3c(c2)OCO3)nc1-c1ccc2c(c1)CCN2C(=O)C1CCCCC1,inactive,inactive
COc1ccc([S+](=O)([O-])N2CCCN([S+](=O)([O-])c3ccc(OC)c(N)c3)CC2)cc1N,inactive,inactive
CO/N=C(/C(=O)N[C@@H]1C(=O)N2C(C(=O)O)=C(Cn3nnc(C)n3)CS[C@H]12)c1csc(N)n1,inactive,inactive
CC(=O)O[C@H]1C(=O)[C@@]2(C)[C@H]([C@H](OC(=O)c3ccccc3)[C@]3(O)C[C@H](OC(=O)[C@H](O)[C@@H](NC(=O)c4ccccc4)c4ccccc4)C(C)=C1C3(C)C)[C@]1(OC(C)=O)CO[C@@H]1C[C@@H]2O,inactive,inactive
CN(C)c1ccc(-c2cc(O)c3ncccc3c2)cc1,inactive,inactive
CCOc1ccccc1-c1nnc2n1N=C(c1c(OC)cccc1OC)CS2,inactive,inactive
O=C(Nc1nc(-c2ccccc2)cs1)c1ccccc1,inactive,inactive

SMILES,Potency [1],Potency [2]
O=[S+]([O-])(Nc1ccc(N2CCNCC2)cc1)c1ccc(NCc2cccc(Cl)c2O)cc1,inactive,inactive
COc1ccc(C2Nc3ccccc3C(=O)N2Cc2cccc(OC)c2OC)cc1COc1c(C)cc(NC(C)=O)cc1C (centres undefined),inactive,inactive
O=[N+]([O-])c1cccc(CSc2nc3ncc(Br)cc3[nH]2)c1,inactive,inactive
Cc1ccc(OCCn2c(CCNC(=O)/C=C/c3ccccc3)nc3ccccc32)cc1,inactive,inactive
COc1ccc(C2=Nn3c(nnc3-c3ccccc3C)SC2)cc1OC,inactive,inactive
COc1cccc(NC(=S)N2CCN(c3cc(Cl)cc(Cl)c3)CC2)n1,inactive,inactive
COc1cccc(C2c3c(ncn(-c4ccccc4OC)c3=N)Oc3ccc4ccccc4c32)c1 (centres undefined),inactive,inactive
O=C(O)c1cccc(-c2cccc(-c3nn4c(=O)cc(N5CCNCC5)nc4s3)c2)c1,inactive,inactive
COc1cccc(C2c3c(ncn(-c4cccnc4)c3=N)Oc3ccc4ccccc4c32)c1 (centres undefined),inactive,inactive
CC(C)c1ccccc1-c1ncc(F)c(NCC2CCN(c3cccnc3)CC2)n1,inactive,inactive
O=C(Cn1cc(CN(Cc2ccccc2)Cc2ccccc2)nn1)Nc1cc(C(F)(F)F)ccc1Cl,inactive,inactive
CC(C)c1ccccc1-c1nc(NCc2ccc(-c3cccnc3)cc2)c2cccn2n1,inactive,inactive
CCc1ccc2oc(=O)cc(CN3CCN(c4ccccc4F)CC3)c2c1,inactive,inactive
COc1ccc2c(c1)Oc1ncn(CCN3CCOCC3)c(=N)c1C2c1ccc(OC)c(OC)c1 (centres undefined),inactive,inactive
N#Cc1c(-c2cc(C(F)(F)F)cc(C(F)(F)F)c2)no[n+]1[O-],inactive,inactive
CCN(CC)CCCC(C)n1c(-c2ccccc2)nc2c(NCc3ccccc3)nc(C)nc21 (centres undefined),inactive,inactive
O=C(Nc1ccc2ccccc2c1)Nc1nnc(-c2ccncc2)s1,inactive,inactive
Cc1cc(C)nc(NC(=S)N2CCN(c3cc(Cl)cc(C(F)(F)F)c3)CC2)c1,inactive,inactive
